Assay outcomes from PubChem BioAssay.
EBNA-1 inh: EBNA-1 DNA-binding inhibitors, primary screen, biochemical, fluorescence polarization | inhibition, % at 14.8 µM | actives 0.34% (n = 300,000) | AID 1950, 2009; in the data active = inhibition above about 28%
PAFAH2 FP inh: PAFAH2 enzyme inhibitors, primary screen, biochemical, fluorescence polarization, human; Platelet-activating factor acetylhydrolase 2, cytoplasmic (Homo sapiens), Q99487; recombinant PAFAH2, FP-rhodamine activity probe; inhibition, % at 3.39 µM; actives 0.99% (n = 340,000); AID 492956, 2010;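 active = inhibition above the mean over all tested compounds plus 3 SD, cut at about 30% in these data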;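 also: inhibitors block probe labeling of enzyme so polarization drops; 0% = enzyme with DMSO and 100% = wells lacking PAFAH2 protein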
PAFAH1B3 FP inh: PAFAH1B3 enzyme inhibitors, primary screen, biochemical, fluorescence polarization, human; Platelet-activating factor acetylhydrolase IB subunit alpha1 (Homo sapiens), Q15102; recombinant PAFAH1B3, FP-rhodamine probe; inhibition, % at 3.39 µM; actives 0.28% (n = 340,000);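 active = inhibition above the screen-wide average of all tested compounds plus 3 SD, cut at about 25% in these data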;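 also: 0% = enzyme with DMSO only and 100% = wells lacking PAFAH1B3 protein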
Target sequence (Q15102 whole entry, looked up): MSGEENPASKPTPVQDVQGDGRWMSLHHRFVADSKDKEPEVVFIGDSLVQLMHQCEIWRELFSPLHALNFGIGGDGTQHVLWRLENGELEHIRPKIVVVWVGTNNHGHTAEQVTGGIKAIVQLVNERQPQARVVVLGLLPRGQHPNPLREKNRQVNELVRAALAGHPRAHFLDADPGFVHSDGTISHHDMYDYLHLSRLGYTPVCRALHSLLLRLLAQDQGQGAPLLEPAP
ZTA counter: ZTA (EBV) inhibition in EBNA-1 counter-screen; P03206; ZTA-DNA binding, fluorescence polarization; inhibition, % at 11 µM; actives 0.15% (n = 320,000); in the data active = inhibition above about 33%
PAFAH1B2 inh: PAFAH1B2 enzyme inhibitors, primary screen, biochemical, fluorescence polarization, human; recombinant PAFAH1B2, FP-rhodamine activity probe; Platelet-activating factor acetylhydrolase IB subunit alpha2 (Homo sapiens), P68402; inhibition, % at 3.39 µM; actives 1.2% (n = 340,000);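 active = inhibition above the mean of all tested compounds plus 3 SD, cut at about 24% in these data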;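 also: 0% = enzyme with DMSO and 100% = wells lacking PAFAH1B2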
rCAG binder: binders of r(CAG) RNA repeats, primary screen, biochemical, fluorescence | r(CAG) RNA repeat, TO-PRO-1 dye displacement fluorescence | actives 1.3% (n = 370,000) | AID 651821, 2012 | inhibition, % at 3 µM;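 active = inhibition above the plate cutoff, the mean of all test compounds on that plate plus 3 SD, cut at about 35% in these data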;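 also: 0% = DMSO alone and 100% = 100 µM mitoxantrone as full dye displacement; higher means more dye released from RNA so lower well fluorescence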
rCAG bind conf: small molecules binding CAG repeat RNA – biochemical, fluorescence, confirmation. shares compounds with rCAG binder. r(CAG) RNA repeat, TO-PRO-1 dye displacement fluorescence. inhibition, % at 3 µM. actives 70% (n = 4,300). AID 652065, 2013;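 active = inhibition above a per-plate cutoff, the mean inhibition of sample wells plus 3 SD, cut at about 35% in these data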;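 also: loss of TO-PRO-1 fluorescence as compound displaces dye from 1x1 AA loop RNA; 0% = DMSO only wells and 100% = 100 µM mitoxantrone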
dCAG dye counter: displacement of TO-PRO-1 from CAG DNA duplex, counter-screen for rCAG RNA repeat binder project, biochemical, fluorescence, TO-PRO-1 dye, d(CAG) DNA oligo; actives 94% (n = 4,300); d(CAG) DNA oligo TO-PRO-1 dye displacement; shares compounds with rCAG binder; AID 652068, 2013; inhibition, % at 3 µM;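 active = inhibition above its plate's cutoff, the mean test-well inhibition plus 3 SD, cut at about 4.8% in these data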;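 also: 0% = DNA dye mix with DMSO and 100% = 100 µM mitoxantrone; hits displace the dye from DNA and so lower well fluorescence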
* = called active by the depositor; · = no result given; ! = a repeat was not active. Sampled rows, rich in hits. Any-hit rate of the full collection: about 2.9%.

SMILES	EBNA-1 inh	PAFAH2 FP inh	PAFAH1B3 FP inh	ZTA counter	PAFAH1B2 inh	rCAG binder	rCAG bind conf	dCAG dye counter
COc1ccc(CCN)cc1O	4.0	9.0	-5.5	18.0	6.9	1.6	·	·
OC(c1ccc(F)cc1)(c1ccc(F)cc1)[C@@H]1CCCN1	3.1	3.0	0.6	7.8	6.1	0.1	·	·
CCOc1ccc2nc(N=Nc3c(O)[nH]c(=S)[nH]c3=O)sc2c1	3.0	11.4	6.0	0.4	10.9	29.9	·	·
Cc1ccc(S(=O)(=O)NP(=O)(Oc2ccccc2)Oc2ccccc2)cc1	-4.2	1.7	24.1	-8.4	45.6*	40.5*	36.1*	9.7*
COc1cccc(N2C(=O)NC(=O)/C(=C/c3ccc([N+](=O)[O-])s3)C2=O)c1	1.8	49.0*	45.8*	-16.4	33.1*	58.5*	43.3*	19.5*
O=P(NS(=O)(=O)c1ccc(Br)cc1)(Oc1ccccc1)Oc1ccccc1	11.7	6.9	0.3	3.4	78.2*	73.0*	62.9*	25.0*
CCOc1ccc(N2C(=O)NC(=O)/C(=C\c3cc(OC)c(OC)cc3[N+](=O)[O-])C2=O)cc1	2.4	-13.8	-7.4	13.2	-2.4	·	·	·
COc1ccc(N2C(=O)NC(=O)/C(=C/c3ccc([N+](=O)[O-])s3)C2=O)cc1	6.2	·	·	25.3	·	68.8*	50.3*	20.8*
CN1C(=O)/C(=C/c2cccn2-c2ccc3ccccc3c2)C(=O)NC1=S	2.5	39.1*	9.5	8.8	38.8*	63.0*	21.8	15.8*
COc1ccc(N2C(=O)/C(=C/C=C/c3ccccc3[N+](=O)[O-])C(=O)NC2=S)cc1	·	·	·	·	·	84.2*	77.6*	44.4*
Cc1cc(OCC(=O)N[C@@H](Cc2ccccc2)C(=O)O)c2c3c(c(=O)oc2c1)CCCC3	8.3	6.8	8.0	-3.4	17.8	45.6*	37.1*	7.9*
Cc1ccc(S(=O)(=O)N2CCN(C(=O)COC(=O)Cc3ccccc3)CC2)c(C)c1	-5.2	24.1	0.6	2.0	7.1	-9.5	·	·
